ERAP1 inh: human ERAP1 aminopeptidase inhibitors, primary screen, biochemical, single point, plate reader; Endoplasmic reticulum aminopeptidase 1 (Homo sapiens), Q9NZ08; recombinant ERAP1, Leu-AMC fluorescence, 60 min; inhibition, % at 10.7 µM; 340,000 tested, 0.15% active; AID 652197, 2013;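 active = mean replicate inhibition of at least 30%, or all replicates individually reaching that 30% level; inactive = mean below 30% and not every replicate reaching it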;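 note: 0% = neutral control wells and 100% = L-leucinethiol positive control wells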
Target sequence (Q9NZ08 whole entry, looked up): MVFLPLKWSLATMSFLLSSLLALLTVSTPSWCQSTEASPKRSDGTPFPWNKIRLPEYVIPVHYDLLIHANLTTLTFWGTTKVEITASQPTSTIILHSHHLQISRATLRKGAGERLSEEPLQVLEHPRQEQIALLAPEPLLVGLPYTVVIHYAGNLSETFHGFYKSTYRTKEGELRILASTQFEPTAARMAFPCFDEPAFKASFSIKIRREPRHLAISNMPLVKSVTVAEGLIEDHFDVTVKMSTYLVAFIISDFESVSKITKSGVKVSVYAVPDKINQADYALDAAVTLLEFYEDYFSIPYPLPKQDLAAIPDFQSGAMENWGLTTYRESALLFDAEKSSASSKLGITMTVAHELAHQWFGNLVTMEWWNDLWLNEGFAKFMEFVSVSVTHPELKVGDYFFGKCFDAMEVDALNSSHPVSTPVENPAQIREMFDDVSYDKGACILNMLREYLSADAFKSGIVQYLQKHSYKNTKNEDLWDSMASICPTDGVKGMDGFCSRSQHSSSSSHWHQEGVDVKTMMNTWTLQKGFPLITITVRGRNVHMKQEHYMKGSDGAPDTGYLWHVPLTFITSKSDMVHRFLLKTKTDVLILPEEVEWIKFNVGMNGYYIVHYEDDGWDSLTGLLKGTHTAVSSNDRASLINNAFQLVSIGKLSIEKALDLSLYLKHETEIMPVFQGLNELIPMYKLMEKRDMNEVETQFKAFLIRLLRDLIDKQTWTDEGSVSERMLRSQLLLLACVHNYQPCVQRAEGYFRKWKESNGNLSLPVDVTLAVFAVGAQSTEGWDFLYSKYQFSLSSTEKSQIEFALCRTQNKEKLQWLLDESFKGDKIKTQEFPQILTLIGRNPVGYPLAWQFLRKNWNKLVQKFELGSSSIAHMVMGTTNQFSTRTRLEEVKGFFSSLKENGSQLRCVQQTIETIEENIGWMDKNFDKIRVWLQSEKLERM
PvdQ inh: P. aeruginosa PvdQ acylase inhibitors, primary screen, biochemical, fluorescence, plate reader and imaging, single point. purified PvdQ acylase. 340,000 tested, 0.063% active. inhibition, % at 10 µM. PvdQ acylase [Pseudomonas aeruginosa LESB58]. AID 488965, 2010; in the data active = inhibition above about 30%, passing the limit was not always enough;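 note: 0% = vehicle neutral wells and 100% = reference inhibitor wells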
F508del corr: F508del CFTR correction, initial screen, CFBE line, single point; CFBE cells, YFP halide quenching; stimulated with forskolin plus potentiator P3; % fluorescence drop versus neutral controls; activity (quench increase), % at 7.58 µM; 350,000 tested, 0.36% active; AID 720511, 2013;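 active = mean added fluorescence quench of at least 8% versus neutral control, with both replicates also reaching 8%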;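 note: cells transiently co-express mutant CFTR-F508del with the halide-sensitive YFP; corrector assay measuring rescue of mutant channel to the surface after 24 h compound exposure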
rRNA inh HTS: reduced GFP signal of wild-type E. coli, primary screen, bacterial rRNA inhibitor project, GFP/RFP fluorescence, OD600, single point; E. coli WT GFP vs humanized-ribosome RFP mutants, 24 h; stronger effect = lower value; DMSO median 0, no signal -100; GFP signal change (wild-type ribosome), % (concentration not given with the values); 350,000 tested, 1.6% active;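 active = significant combined selectivity score with lowered wild-type GFP, culture density cut under 30%, mutant RFP and density less affected; inactive = any of these conditions unmet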
ARNT TACC3 PPI: disruptors of ARNT/TACC3 protein interaction, primary screen, biochemical, AlphaScreen, single concentration | Transforming acidic coiled-coil-containing protein 3 (Homo sapiens), Q9Y6A5 | AlphaScreen His-ARNT PAS-B/GST-TACC3 binding, luminescence; TACC3 fragment carries E629A point mutation | inhibition, % at 9.99 µM | 390,000 tested, 0.66% active;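 active = mean inhibition of replicates at least 50% and at least half of replicates each reaching 50%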;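 note: 0% = complete ARNT plus TACC3 wells and 100% = ARNT alone without TACC3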
Active calls of the source: *. A selection: hits, their analogues and other compounds. The true share with any hit is near 2.1%.

What do the screens show for `O=C(COc1ccccc1)Nc1nnc(-c2ccco2)o1`?
ERAP1 inh: -2; PvdQ inh: -1; F508del corr: 0; rRNA inh HTS: 23; ARNT TACC3 PPI: 74*

What do the screens show for `O=C(N/N=C/c1cccc(Oc2ccccc2)c1)c1ccccc1Br`?
ERAP1 inh: 3; PvdQ inh: -12; F508del corr: -2; rRNA inh HTS: -28*; ARNT TACC3 PPI: -10

Results for COc1cc(NC(=O)CCCOc2ccc(Cl)cc2Cl)c(C(=O)O)cc1OC ?
ERAP1 inh: -1; PvdQ inh: -8; F508del corr: 1; rRNA inh HTS: -31*; ARNT TACC3 PPI: -3

Results for CNC(=O)C[C@H]1CC[C@@H]2[C@H](COc3ccc(NC(=O)c4ccccc4OC)cc3C(=O)N2C)O1 ?
ERAP1 inh: 0; F508del corr: 2; rRNA inh HTS: -7; ARNT TACC3 PPI: 2

What do the screens show for `O=C(C[C@H]1CC[C@@H]2[C@H](COC[C@@H](O)CN2C(=O)Nc2cccc(F)c2)O1)NCCCN1CCOCC1`?
ERAP1 inh: -2; F508del corr: -3; rRNA inh HTS: -9; ARNT TACC3 PPI: 3

What do the screens show for `OCCN(Cc1ccccc1)Cc1ncccc1O`?
ERAP1 inh: 3; PvdQ inh: 4; F508del corr: -1; rRNA inh HTS: 15; ARNT TACC3 PPI: 24*

How did O=C(Nc1ccc(Cl)c(S(=O)(=O)N2CCOCC2)c1)c1ccc2c(c1)OCO2 do in these assays?
ERAP1 inh: 3; PvdQ inh: -13; F508del corr: 2; rRNA inh HTS: -23*; ARNT TACC3 PPI: 15

How did COc1ccc(C2CC(=O)C=C(NCc3ccccc3)C2)cc1 (stereo not given) do in these assays?
ERAP1 inh: -2; PvdQ inh: -9; F508del corr: 0; ARNT TACC3 PPI: -6

What do the screens show for `OC[C@@H]1CN(Cc2ccc(-c3ccccc3)cc2)C[C@H](n2cnc3c(Nc4ccccc4)ncnc32)O1`?
ERAP1 inh: 3; F508del corr: -4; rRNA inh HTS: -7

How did O/N=C(/c1ccccc1)c1cc2cc(Br)cc(Br)c2o1 do in these assays?
ERAP1 inh: -1; PvdQ inh: -12; F508del corr: 3; rRNA inh HTS: -23*; ARNT TACC3 PPI: 2

What do the screens show for `COc1ccc(/C(=N/Nc2ncnc3ccccc23)C(=O)O)cc1`?
ERAP1 inh: -1; PvdQ inh: 6; F508del corr: 3; rRNA inh HTS: -1; ARNT TACC3 PPI: 60*

How did C[C@H]1CN([C@@H](C)CO)C(=O)CCCn2cc(nn2)CO[C@H]1CN(C)S(=O)(=O)c1cccs1 do in these assays?
ERAP1 inh: -1; F508del corr: 1; rRNA inh HTS: 0; ARNT TACC3 PPI: -9

What do the screens show for `COCC(=O)N(C)C[C@@H]1Oc2ncc(-c3ccccc3OC)cc2C(=O)N([C@H](C)CO)C[C@@H]1C`?
ERAP1 inh: -1; F508del corr: 1; rRNA inh HTS: -3

How did Cc1nnc(C)n1/N=C/c1c(O)ccc2ccccc12 do in these assays?
ERAP1 inh: -1; PvdQ inh: -7; F508del corr: -1; rRNA inh HTS: 3; ARNT TACC3 PPI: 9

What do the screens show for `C#C[C@]1(O)CC[C@H]2[C@@H]3CCc4cc(OC5CCCC5)ccc4[C@H]3CC[C@@]21C`?
ERAP1 inh: -4; PvdQ inh: 13; F508del corr: 8.7*; rRNA inh HTS: 22; ARNT TACC3 PPI: -1

Results for O=C1c2ccccc2-c2nc3ccccc3cc21 ?
ERAP1 inh: 0; PvdQ inh: 21; F508del corr: 3; rRNA inh HTS: -15; ARNT TACC3 PPI: -27

How did COc1ccc(CN(C)C[C@H]2Oc3c(NS(C)(=O)=O)cccc3C(=O)N([C@@H](C)CO)C[C@@H]2C)cc1 do in these assays?
ERAP1 inh: -2; F508del corr: -2; rRNA inh HTS: -2; ARNT TACC3 PPI: 12

What do the screens show for `COC(=O)C1CCN(C2CC(=O)N(c3cc(C)cc(C)c3)C2=O)CC1` (stereo not given)?
ERAP1 inh: -3; PvdQ inh: 36*; F508del corr: -6; rRNA inh HTS: 2

Results for Cc1ccc(SCc2c(C(=O)N/N=C/c3ccccc3)nnn2-c2nonc2N)cc1 ?
ERAP1 inh: 4; PvdQ inh: -12; F508del corr: -2; rRNA inh HTS: -16*; ARNT TACC3 PPI: -3

How did CCO[C@H]1OC(C(=O)NCc2ccccc2)=C[C@@H](c2ccccc2)[C@@H]1CCCO do in these assays?
ERAP1 inh: 0; PvdQ inh: -13; F508del corr: 0; rRNA inh HTS: -25*; ARNT TACC3 PPI: -3

How did COc1ccc(CCNC(=O)Cc2ccc3c(c2)OCO3)cc1OC do in these assays?
PvdQ inh: 8; ARNT TACC3 PPI: 1

Results for COCCn1c(N)c(N(Cc2ccccc2)C(=O)C2=COCCO2)c(=O)[nH]c1=O ?
ERAP1 inh: 58*; PvdQ inh: 9; F508del corr: 3; rRNA inh HTS: 10; ARNT TACC3 PPI: -7

How did N#C/C(=C\Nc1ccc(Cl)cn1)S(=O)(=O)c1ccccc1 do in these assays?
ERAP1 inh: 9; PvdQ inh: 0; F508del corr: 2; rRNA inh HTS: -35*; ARNT TACC3 PPI: -6

How did O=C(c1ccccc1)c1c(O)nc(-c2ccccc2)n(-c2ccccc2)c1=O do in these assays?
ERAP1 inh: -2; PvdQ inh: 7; F508del corr: 1; rRNA inh HTS: -25*; ARNT TACC3 PPI: 17

Results for CC(Cl)C(=O)NN=C(c1ccccc1)c1ccccc1 (stereo not given) ?
PvdQ inh: -4; F508del corr: -2; rRNA inh HTS: 1; ARNT TACC3 PPI: -3

How did COc1ccc(NC(=O)CN(C)C(=O)CSc2ccc(Br)cc2)cc1 do in these assays?
ERAP1 inh: -3; PvdQ inh: -14; F508del corr: -2; rRNA inh HTS: -30*; ARNT TACC3 PPI: -5

What do the screens show for `O=c1oc2ccccc2c(NCc2ccc(Cl)cc2)c1[N+](=O)[O-]`?
ERAP1 inh: -6; PvdQ inh: -10; F508del corr: -2; rRNA inh HTS: -39*; ARNT TACC3 PPI: 3

Results for CC(=O)c1ccc(-c2ccc(C(=O)Nc3nc(-c4ccccn4)cs3)o2)cc1 ?
ERAP1 inh: -2; PvdQ inh: -8; F508del corr: 0; rRNA inh HTS: -1; ARNT TACC3 PPI: 50*

Compound activity (PubChem)
